Data on nine compounds can be found in PubChem BioAssay (NCI).

This is part of a sample that, as a whole, favours compounds with a hit. Of some 83,000 tested, about 20% had one in any assay.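 Method: cells in 96-well plates; compound added at one concentration; 48 h incubation; percent growth measured; values under 10 scored active.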 Unmarked numbers belong to inactive results. Activity calls are given as the source filed them.

Holding throughout (assay): NCI-60 one-dose screen, 48 h (100 = growth as untreated, 0 = no growth, -100 = all killed)
In one test the test system is NCI-H23 lung. Conditions: 10 µM unless noted.
A further test relates to NCI-H226 lung. The settings on record: 10 µM unless noted.
Another test deals with NCI-H322M lung. The settings on record: 10 µM unless noted.
A further test deals with HOP-62 NSCLC. The settings on record: 10 µM unless noted.
Another test has as its system NCI-H460 lung. Conditions: 10 µM unless noted.
The subject of a further test is HOP-92 NSCLC. The settings on record: 10 µM unless noted.
The test system of a further test is NCI-H522 lung. The settings on record: 10 µM.
In a further test the test system is 786-0 renal. Conditions: 10 µM unless noted.
For the next test, the system named is COLO 205 colon. Conditions: 10 µM unless noted.
Another test concerns DU-145 prostate. The settings on record: 10 µM unless noted.
In another test the test system is K-562 leukemia. Conditions: 10 µM unless noted.
In the next test the test system is MALME-3M melanoma. The settings on record: 10 µM unless noted.
A further test concerns MDA-MB-231 breast. Conditions: 10 µM unless noted.
A further test relates to RXF 393 renal. Conditions: 10 µM unless noted.
Another test relates to SF-268 CNS. The settings on record: 10 µM unless noted.
Another test relates to SF-295 CNS. The settings on record: 10 µM unless noted.
The test system of a further test is SF-539 CNS. Conditions: 10 µM unless noted.
For another test, the system named is M14 melanoma. The settings on record: 10 µM unless noted.
The test system of the next test is UACC-257 melanoma. The settings on record: 10 µM unless noted.

As for `CN1CCN(CCCOc2ccc3ncnc(Nc4ccc(OCc5cccc(F)c5)c(Cl)c4)c3c2)CC1`, the growth was 54.9% in the test with NCI-H23 lung; 88.8% in the test with NCI-H226 lung; -9.88% (active) with NCI-H322M lung; 19.7% in the test with HOP-62 NSCLC; -68.9% (active) in the test on NCI-H460 lung; 35% in the test with HOP-92 NSCLC. In addition, the growth in the test with NCI-H522 lung was -43.4% (active); in the test on 786-0 renal, -86.6% (active); in the test on COLO 205 colon, -46.5% (active); with DU-145 prostate, 18.8%; with K-562 leukemia, -26.9% (active); in the test on MALME-3M melanoma it was -78.6% (active). Moreover, the growth is -78.7% (active) with MDA-MB-231 breast; -80.4% (active) with RXF 393 renal; -43% (active) in the test with SF-268 CNS; -57.4% (active) in the test on SF-295 CNS; -88.9% (active) with SF-539 CNS; -83.4% (active) with M14 melanoma.
As for `CC(C)Sc1nc(Cl)c(C#N)c(-c2ccc(F)cc2)n1`, the growth in the test with NCI-H23 lung is 100%; with NCI-H226 lung, 103%; in the test on NCI-H322M lung, 102%; in the test with HOP-62 NSCLC, 109%; in the test with NCI-H460 lung, 113%; in the test on HOP-92 NSCLC it was 92.2%. The growth was 86.8% in the test on NCI-H522 lung; 96.4% with 786-0 renal; 115% in the test with COLO 205 colon; 113% in the test with DU-145 prostate; 16.2% with K-562 leukemia; 100% with MALME-3M melanoma. Also, the growth was 111% in the test on MDA-MB-231 breast; 116% with RXF 393 renal; 106% in the test on SF-268 CNS; 108% in the test with SF-295 CNS; 96.5% in the test on SF-539 CNS; 118% in the test with UACC-257 melanoma. Further, in the test on M14 melanoma, the growth is 94.5%.
`C[C@H]1O[C@@H](O[C@H]2[C@@H](O)C[C@H](O[C@H]3[C@@H](O)C[C@H](O[C@H]4CC[C@]5(C)C6C[C@@H](O)[C@]7(C)[C@@H](C8=CC(=O)OC8)CC[C@]7(O)C6CC[C@@H]5C4)O[C@@H]3C)O[C@@H]2C)C[C@H](O)[C@@H]1O` (stereo partly drawn): the growth in the test on NCI-H23 lung is -54.9% (active); in the test on NCI-H226 lung it was -100% (active); in the test with NCI-H322M lung, -75.3% (active); with HOP-62 NSCLC, -100% (active); in the test on NCI-H460 lung it was -95.1% (active); in the test on HOP-92 NSCLC it was -26% (active). The growth was -83.9% (active) in the test on NCI-H522 lung; -91.7% (active) with 786-0 renal; -85.9% (active) in the test on COLO 205 colon; -100% (active) in the test on DU-145 prostate; -24.2% (active) in the test with K-562 leukemia; -57.2% (active) in the test on MALME-3M melanoma. Besides, the growth in the test with MDA-MB-231 breast is -83.6% (active); in the test on RXF 393 renal, -22.4% (active); in the test on SF-268 CNS, -100% (active); in the test with SF-295 CNS, -99.9% (active); with SF-539 CNS, -96.2% (active); in the test on UACC-257 melanoma it was -100% (active). Besides, the growth with M14 melanoma is -81.6% (active).
For `O=C(c1ccc(Cl)cc1)c1ccc(Cl)cc1`, the growth in the test on NCI-H23 lung is 104%; in the test with NCI-H226 lung, 100%; in the test with NCI-H322M lung, 115%; with HOP-62 NSCLC, 98.8%; in the test with NCI-H460 lung it was 107%; in the test with HOP-92 NSCLC, 101%. Besides, the growth with NCI-H522 lung was 85.2%; in the test on 786-0 renal it was 114%; in the test with COLO 205 colon, 117%; with DU-145 prostate, 108%; in the test with K-562 leukemia it was 98.2%; in the test with MALME-3M melanoma, 129%. In addition, the growth was 124% with MDA-MB-231 breast; 103% in the test on RXF 393 renal; 104% in the test with SF-268 CNS; 102% in the test with SF-295 CNS; 107% in the test with SF-539 CNS; 114% in the test with M14 melanoma.
Turning to `O=C(O)c1ccc(CNS(=O)(=O)c2ccc3ccccc3c2)cc1`, the growth in the test with NCI-H23 lung was 119%; with NCI-H226 lung, 100%; with NCI-H322M lung, 114%; with HOP-62 NSCLC, 112%; in the test on NCI-H460 lung, 120%; in the test on HOP-92 NSCLC it was 132%. Further, the growth in the test with NCI-H522 lung was 104%; in the test on 786-0 renal, 106%; in the test with COLO 205 colon, 105%; with DU-145 prostate it was 93.7%; in the test with K-562 leukemia, 94.5%; in the test on MALME-3M melanoma, 93.7%. In addition, the growth with MDA-MB-231 breast is 105%; in the test with SF-268 CNS it was 96.2%; with SF-295 CNS it was 105%; in the test with SF-539 CNS, 106%; with UACC-257 melanoma, 99.1%; in the test with M14 melanoma, 103%.
In the case of `O=C(/C=C(\Nc1ccccc1)c1ccccc1)c1cn(-c2ccc([N+](=O)[O-])cc2)nn1`, the growth was 91.4% with NCI-H23 lung; 95.3% in the test with NCI-H226 lung; 82.8% in the test on NCI-H322M lung; 101% with HOP-62 NSCLC; 91% in the test on NCI-H460 lung; 95% in the test with HOP-92 NSCLC. For the same compound, the growth was 86.1% in the test on NCI-H522 lung; 92.1% in the test on 786-0 renal; 97.2% in the test on COLO 205 colon; 125% with DU-145 prostate; 73.8% in the test on K-562 leukemia; 103% in the test on MALME-3M melanoma. For the same compound, the growth with MDA-MB-231 breast was 103%; with SF-268 CNS, 98.3%; with SF-295 CNS, 73.3%; with SF-539 CNS, 94.9%; with UACC-257 melanoma it was 42.4%; with M14 melanoma, 97.6%.
For `CCSc1ncc(Br)c(Sc2nc(N)nc3nc[nH]c23)n1`, the growth is 37.9% with NCI-H23 lung; 65.4% in the test with NCI-H226 lung; 89.1% in the test with NCI-H322M lung; 31.8% in the test with HOP-62 NSCLC; 46.6% in the test on NCI-H460 lung; 31.6% in the test on HOP-92 NSCLC. In addition, the growth in the test with NCI-H522 lung is 59%; in the test on 786-0 renal, 33.6%; with COLO 205 colon, 110%; with DU-145 prostate, 43.1%; with K-562 leukemia, 26.6%; with MALME-3M melanoma, 36.2%. For the same compound, the growth is 40.9% in the test on MDA-MB-231 breast; 44.8% with SF-268 CNS; 38.6% in the test with SF-295 CNS; 60.1% with SF-539 CNS; 31.7% with M14 melanoma.
Take `Cc1cc2ccccn2c1C(=O)c1ccc(C(=O)c2ccccc2)cc1`: the growth in the test on NCI-H23 lung is 84%; in the test on NCI-H226 lung it was 86.9%; with NCI-H322M lung, 90.1%; with HOP-62 NSCLC it was 98.4%; in the test on NCI-H460 lung, 97.3%; with HOP-92 NSCLC, 82.3%. For the same compound, the growth is 79.7% in the test on NCI-H522 lung; 84.9% in the test with 786-0 renal; 102% in the test on COLO 205 colon; 85.8% in the test on DU-145 prostate; 94.3% in the test with K-562 leukemia; 76.8% with MALME-3M melanoma. Besides, the growth was 91% with MDA-MB-231 breast; 99.7% in the test on SF-268 CNS; 83.2% in the test on SF-295 CNS; 98.7% in the test on SF-539 CNS; 43.4% in the test with UACC-257 melanoma; 91.1% in the test on M14 melanoma.
In the case of `O=C(/C=C/c1ccc([N+](=O)[O-])cc1)c1ccc2c3c(cccc13)CC2`, the growth in the test on NCI-H23 lung is 67.9%; with NCI-H226 lung, 66.9%; in the test with NCI-H322M lung, 78.4%; in the test on HOP-62 NSCLC, 53.9%; in the test with NCI-H460 lung, 38.4%; in the test with HOP-92 NSCLC, 55%. Moreover, the growth with NCI-H522 lung is 70.4%; with 786-0 renal, 83.9%; with COLO 205 colon, 49%; with DU-145 prostate it was 38.7%; in the test with K-562 leukemia, 44.8%; in the test on MALME-3M melanoma, 79.7%. The growth with MDA-MB-231 breast is 81.4%; in the test with SF-268 CNS, 80.9%; in the test with SF-295 CNS it was -17.9% (active); in the test with SF-539 CNS, 33.1%; with UACC-257 melanoma, 3.27% (active); in the test on M14 melanoma, 95.3%.
